Laboratory results from PubChem BioAssay (NCATS).
Several values for one entry are separate records, joined by “and”; a condition that tells them apart may be missing. Equal entries are not always repeated. Results filed as inconclusive are left out. Activity calls are given as the source filed them. The call rests on the fitted dose curve; in most records, active means well fitted curve in the direction sought with a large enough effect; inconclusive means small, poorly fitted or top-dose-only effect, or another doubt; inactive means no such curve, though single readings can be large; an effect the other way counts as inactive or inconclusive.

How the values were obtained:
[1] = Viability qHTS for spleen associated tyrosine kinase inhibitor (SYKi) naive MV4-11 cells (AID 1963823); conditions: MV4-11 AML viability, CellTiter-Glo luminescence, 72 h; series mostly up to 45 µM; further: nearly all actives have a fitted effect of over 40% in size
Summary of the method: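 SYKi-naive MV4-11 AML cells, 500 per well, were exposed to library compounds for 72 hr at 37 C, 5% CO2. Viability was then read by CellTiter-Glo luminescence after 10 min at room temperature.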

[2] = Viability qHTS for spleen associated tyrosine kinase inhibitor (SYKi) drug resistant MV4-11 cells (AID 1963824); conditions: SYKi-resistant MV4-11 viability, CellTiter-Glo, 72 h; series mostly up to 45 µM; further: nearly all actives have a fitted effect of over 35% in size
Summary of the method: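 SYK inhibitor-resistant MV4-11 AML cells, 500 per well, added to predispensed compounds and incubated 72 hr at 37 C, 5% CO2. Viability measured by CellTiter-Glo luminescence after 10 min at room temperature.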

[3] = Cellular viability qHTS for adrenocortical cancer (ACC) cell line NCI-H295R (AID 1963990); conditions: CellTiter-Glo ATP luminescence, 48 h; series mostly up to 46.1 µM; further: nearly all actives have a fitted effect of over 60% in size
Summary of the method: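 Readout: CellTiter-Glo luminescence, 20 min RT. Exposure: 48 h, 37C/5% CO2. Cells: NCI-H295R, ITS-DMEM serum-free. Range: up to 46 uM. Analysis: 4PL fit, IC50 plus efficacy.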
Potency means the concentration at half of the fitted maximal effect.

SMILES | Potency [1] | Potency [2] | Potency [3]
N#Cc1ccc(-c2c(-c3ncn[nH]3)sc(N3CCOCC3)c2C#N)c(F)c1 | 3.26 µM (active) and 3.32 µM (active) | 2.06 µM (active) and 5.9 µM (active) | 4.47 µM (active)
COC(=O)/C=C\C(=O)OC | inactive | inactive | inactive
CCCS(=O)(=O)c1nc(NC2CC2)cc(-c2ccc3c(ccn3C3CC(C)(C)NC(C)(C)C3)c2)n1 | 1.75 µM (active) | 1.11 µM (active) | 2.18 µM (active)
COC1=C(OC)C(=O)C(C/C=C(\C)CC/C=C(\C)CC/C=C(\C)CC/C=C(/C)CC/C=C(\C)CC/C=C(\C)CC/C=C(\C)CC/C=C(\C)CC/C=C(\C)CCC=C(C)C)=C(C)C1=O | inactive | inactive | inactive
CCCNC(C)(C)COC(=O)c1ccccc1 | inactive | inactive | inactive
Cc1cnc(NC(=O)c2cc(Oc3cnc(C(=O)N(C)C)nc3)c3cc(C)oc3c2)cn1 | inactive | inactive | inactive
CC(=O)C1CCC2C3CCC4=CC(=O)CCC4(C)C3CCC12C (stereo not given) | 16.6 µM (active) | 9.34 µM (active) | inactive
Cc1ccc(-n2c(C)cc(-c3nnc4n3CCCCC4)c2C)cc1 | 8.33 µM (active) | 8.33 µM (active) | inactive
COc1cc(OC)cc(N(CCNC(C)C)c2ccc3ncc(-c4cnn(C)c4)nc3c2)c1 | 5.25 µM (active) | 4.11 µM (active) | 22.4 µM (active)
CN1CCCN(C(c2ccccc2)c2ccc(Cl)cc2)CC1 (stereo not given) | 21.1 µM (active) | 16.8 µM (active) | 23.1 µM (active)
